F508del corr = CFTR F508del correction in bronchial cells; actives 0.36% (n = 350,000); AID 720511; activity (quench increase), % at 7.58 µM; CFBE cells, YFP halide quenching; stimulated with forskolin plus potentiator P3; % fluorescence drop versus neutral controls;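 active = mean added fluorescence quench of at least 8% versus neutral control, with both replicates also reaching 8%; inconclusive = only one of the mean or replicate conditions met; inactive = mean below 8% and not both replicates reaching 8%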;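 note: cells transiently co-express mutant CFTR-F508del with the halide-sensitive YFP; corrector assay measuring rescue of mutant channel to the surface after 24 h compound exposure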
Ecoli rRNA inh = inhibitors of bacterial rRNA selective over humanized ribosomes; E. coli WT GFP vs humanized-ribosome RFP mutants, fluorescence, 24 h; stronger effect = lower value; DMSO median 0, no signal -100; GFP signal change (wild-type ribosome), % (concentration not given with the values); actives 1.6% (n = 350,000); AID 720706;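 active = significant combined selectivity score with lowered wild-type GFP, culture density cut under 30%, mutant RFP and density less affected; inactive = any of these conditions unmet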
ERAP1 inh = inhibitors of human ERAP1 aminopeptidase | Q9NZ08 | recombinant ERAP1, Leu-AMC fluorescence, 60 min | inhibition, % at 10.7 µM | actives 0.15% (n = 340,000) | AID 652197;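 active = mean replicate inhibition of at least 30%, or all replicates individually reaching that 30% level; inactive = mean below 30% and not every replicate reaching it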
Target sequence (Q9NZ08 whole entry, looked up): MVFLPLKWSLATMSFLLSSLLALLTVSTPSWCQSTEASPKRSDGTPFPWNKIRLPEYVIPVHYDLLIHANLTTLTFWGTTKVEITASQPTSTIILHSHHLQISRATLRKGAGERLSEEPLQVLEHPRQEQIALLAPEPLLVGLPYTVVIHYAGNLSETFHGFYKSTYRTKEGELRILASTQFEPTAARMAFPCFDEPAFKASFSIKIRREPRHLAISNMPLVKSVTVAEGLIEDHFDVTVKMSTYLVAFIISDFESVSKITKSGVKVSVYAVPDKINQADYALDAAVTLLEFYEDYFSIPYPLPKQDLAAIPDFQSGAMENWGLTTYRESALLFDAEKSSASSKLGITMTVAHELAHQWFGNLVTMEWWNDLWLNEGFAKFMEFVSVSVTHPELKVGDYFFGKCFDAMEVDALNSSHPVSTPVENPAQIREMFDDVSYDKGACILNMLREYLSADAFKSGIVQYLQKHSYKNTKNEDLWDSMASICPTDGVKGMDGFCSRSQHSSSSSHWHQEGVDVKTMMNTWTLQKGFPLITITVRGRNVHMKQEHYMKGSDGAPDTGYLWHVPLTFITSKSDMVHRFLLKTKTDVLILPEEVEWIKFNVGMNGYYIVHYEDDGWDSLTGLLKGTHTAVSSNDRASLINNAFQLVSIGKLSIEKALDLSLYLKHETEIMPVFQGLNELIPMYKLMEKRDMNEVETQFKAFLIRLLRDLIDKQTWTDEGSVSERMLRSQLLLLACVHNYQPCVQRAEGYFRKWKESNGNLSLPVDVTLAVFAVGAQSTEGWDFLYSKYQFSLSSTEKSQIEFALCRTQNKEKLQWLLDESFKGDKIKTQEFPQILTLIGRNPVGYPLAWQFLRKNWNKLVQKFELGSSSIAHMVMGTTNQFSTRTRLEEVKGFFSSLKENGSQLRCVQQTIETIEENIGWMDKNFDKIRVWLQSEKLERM
ARNT TACC3 PPI = disruptors of human ARNT/TACC3 interaction | AlphaScreen His-ARNT PAS-B/GST-TACC3 binding, luminescence; TACC3 fragment carries E629A point mutation | inhibition, % at 9.99 µM | actives 0.66% (n = 390,000) | AID 623870;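 active = mean inhibition of replicates at least 50% and at least half of replicates each reaching 50%; inconclusive = half or more replicates reach 50% but mean below 50%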
PvdQ acylase = P. aeruginosa PvdQ acylase inhibition. purified PvdQ acylase, fluorescence plate reader. inhibition, % at 10 µM. actives 0.063% (n = 340,000); in the data active = inhibition above about 30%, passing the limit was not always enough; inconclusive = no clear call, values can overlap the other calls
HepG2 cytotox = cytotoxic compounds in HepG2 cells; HepG2 viability, ATP luminescence, 72 h; 30 tested, under 10 active; shares compounds with Ecoli rRNA inh; activity change, negative = cytotoxicity, unspecified at 26 µM;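 active = compounds whose fitted half-maximal signal-loss concentration is at most twice their highest valid dose; inconclusive = flat curve with 30 to 70% signal loss, or poor fit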
AID977621 = wild-type E. coli growth inhibition versus H69 humanized strain – H69 mutant RFP, wild-type GFP, cherry-pick, dose response. shares compounds with Ecoli rRNA inh. fluorescence, 24 h. activity change, negative = inhibition at 50 µM. 1,900 tested, under 10 active. AID 977621;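 active = Wild-type ribosome reporter drop at least double the humanized mutant ribosome reporter drop, growth loss under a set limit; inconclusive = no clear call, values can overlap the other calls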;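 note: wild-type GFP and H69 mutant RFP strains grown together 50/50 in each well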
AID977628 = E. coli growth inhibition, wild-type GFP versus h24 humanized RFP strain, dose response, h24 mutant RFP vs wild-type GFP, cherry-pick | shares compounds with Ecoli rRNA inh | E. coli WT GFP strain growth, fluorescence, 24 h | activity change, negative = inhibition at 50 µM | 1,900 tested, under 10 active;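 active = compound lowering the normal-ribosome reporter at least twice as much as the humanized-ribosome reporter, growth loss under a set limit; inconclusive = no clear call, values can overlap the other calls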;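 note: wild-type GFP and h24 humanized RFP strains co-cultured 1 to 1 per well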
Of the large screens only hits and unclear results are named; the others gave an inactive call (follow-up assays come after a bar, where shown); ! = a repeat was not active. Most compounds without a hit are left out; they make up all but 2.1% or so of the library.

COc1ccc(C)c2sc(N(CCN(C)C)C(=O)c3ccc(S(=O)(=O)N(C)c4ccccc4)cc3)nc12	Ecoli rRNA inh -12 (no result: ARNT TACC3 PPI, PvdQ acylase) | AID977628 inactive
CCN(CC)C(=O)COC(=O)c1ccc(C)c(NC(=O)c2ccco2)c1	none
COc1ccc(C2c3c(ncn(CCCO)c3=N)Oc3ccc4ccccc4c32)cc1OC (stereo not given)	none (no result: ERAP1 inh, ARNT TACC3 PPI, PvdQ acylase)
O=C(Nc1cccc(Cl)c1)N1C[C@@H]2[C@H](c3ccccc31)[C@@H](CO)N2CC1CCCCC1	Ecoli rRNA inh -56 (no result: ERAP1 inh, PvdQ acylase) | AID977621 inconclusive
O=C(O)C1(Nc2ccc([N+](=O)[O-])cc2[N+](=O)[O-])CCCC1	Ecoli rRNA inh -16 | AID977621 inactive | AID977628 inactive
C[C@@H]1CCCCO[C@@H](CN(C)C)[C@@H](C)CN([C@@H](C)CO)C(=O)c2cc(NC(=O)Nc3cccc4ccccc34)ccc2O1	none (no result: PvdQ acylase) | AID977621 inactive | AID977628 inconclusive
COc1ccc(Nc2oc(-c3ccco3)nc2S(=O)(=O)c2ccc(F)cc2)cc1	Ecoli rRNA inh -28.7 (no result: ARNT TACC3 PPI) | HepG2 cytotox inactive
COc1ccc(S(=O)(=O)N(C)C[C@@H]2OCCCC[C@@H](C)Oc3ccc(NC(=O)c4ccncc4)cc3C(=O)N([C@@H](C)CO)C[C@H]2C)cc1	none (no result: PvdQ acylase)
O=[N+]([O-])c1ccc2c(c1)S(=O)c1ccccc1-2 (stereo not given)	Ecoli rRNA inh -22.8 (no result: ERAP1 inh) | AID977621 inactive | AID977628 inactive
Cc1ccc(S(=O)(=O)NCc2c(-c3ccccc3)noc2C)cc1	Ecoli rRNA inh -23 (no result: ARNT TACC3 PPI) | AID977621 inactive | AID977628 inactive
O=C(CN1C(=O)NC2(CCCc3ccccc32)C1=O)c1ccc(F)cc1 (stereo not given)	none
CC1=C(C(=O)NC2CCCC(C)C2C)C2(CCCCC2)OC1=O (stereo not given)	none (no result: ERAP1 inh)
CCCCn1c(N)c(N(CCOC)C(=O)C2CCN(C(=O)c3ccc(Cl)cc3)CC2)c(=O)[nH]c1=O	none
CC(C)n1nnnc1C1c2ccccc2C(=O)N1CCOc1ccccc1 (stereo not given)	Ecoli rRNA inh -18.2 (no result: ERAP1 inh, ARNT TACC3 PPI, PvdQ acylase) | AID977621 inactive | AID977628 inactive
COc1ccc(-c2csc3ncn(-c4ccc(C)cc4)c(=O)c23)cc1OC	Ecoli rRNA inh -23 | AID977621 inconclusive
CC(=O)Nc1cccc(NC(=O)c2ccc3[nH]c(C)c(C)c3c2)c1	none
O=C(COC(=O)CNC(=O)c1ccc(F)cc1)Nc1cccc(S(=O)(=O)N2CCCC2)c1	Ecoli rRNA inh -18.2 | AID977621 inactive | AID977628 inactive
O=C(CCNc1cccc(Cl)c1)c1cccs1	Ecoli rRNA inh -20 | AID977621 inactive | AID977628 inactive
C[C@H](CO)N1C[C@H](C)[C@@H](CN(C)Cc2ccccn2)Oc2cc(-c3ccc(C#N)cc3)ccc2S1(=O)=O	none (no result: ERAP1 inh, ARNT TACC3 PPI, PvdQ acylase)
O=S(=O)(NCc1ccc2c(c1)OCO2)c1ccc2c(c1)oc1ccccc12	Ecoli rRNA inh -19.2 | AID977621 inactive
CCCc1nc2oc3c(NCCCN(C)C)ncnc3c2c2c1CCCC2	Ecoli rRNA inh -22.6 | AID977621 inactive
COC(=O)c1nc(-c2ccc(C)cc2)[nH]c1C(C)(C)C	Ecoli rRNA inh -21 (no result: ERAP1 inh, ARNT TACC3 PPI, PvdQ acylase) | AID977621 inactive | AID977628 inactive
CCN(CC)C(=O)c1sc2nc(Cc3ccccc3)[nH]c(=O)c2c1C	none
Cc1ccc(S(=O)(=O)N[C@H]2CC[C@@H](CC(=O)O)O[C@@H]2CO)cc1	none (no result: PvdQ acylase)
CC(C)NC(=O)N(C)C[C@@H]1Oc2cc(-c3ccncc3)ccc2S(=O)(=O)N([C@@H](C)CO)C[C@H]1C	none (no result: PvdQ acylase)
CNC[C@H]1OCCCC[C@@H](C)Oc2ccc(NC(=O)Nc3cccc4ccccc34)cc2C(=O)N([C@@H](C)CO)C[C@H]1C	Ecoli rRNA inh -25 (no result: PvdQ acylase) | AID977628 inconclusive
Cc1cc(C)cc(NS(=O)(=O)c2c(C(=O)N3CCCCCC3)c(C)n(C)c2C)c1	Ecoli rRNA inh -28.8 | AID977621 inactive | AID977628 inactive
COc1ccccc1Nc1nc(NCCCCO)nc(N2CCCC2)n1	none
COC(=O)c1sccc1NC(=O)CNC(=O)c1ccccc1	Ecoli rRNA inh -22.8 | AID977621 inactive | AID977628 inactive
COc1ccccc1C(C(C(=O)c1ccccc1)N1CCOCC1)N1CCOCC1 (stereo not given)	Ecoli rRNA inh -14 | AID977621 inactive | AID977628 inconclusive
COc1ccc(NC(=O)Nc2ccc3c(c2)[C@@H]2C[C@@H](CC(=O)N4CCN(C)CC4)O[C@H](CO)[C@@H]2O3)cc1	none (no result: PvdQ acylase)
CCC(=O)N[C@H]1C=C[C@H](CC(=O)NCc2ccccc2F)O[C@@H]1CO	none (no result: PvdQ acylase)
Cc1noc(C)c1NC(=O)N(C)C[C@H]1Oc2ncc(/C=C/c3ccccc3)cc2C(=O)N([C@H](C)CO)C[C@H]1C	none (no result: PvdQ acylase)
CN1C(=O)c2cc(NC(=O)C3CC3)ccc2OC[C@H]2O[C@@H](CC(=O)Nc3cc(F)ccc3F)CC[C@@H]21	none (no result: ARNT TACC3 PPI, PvdQ acylase)
COc1cccc(NC(=O)N2C[C@@H](O)COC[C@H]3O[C@H](CC(=O)NC4CCCC4)CC[C@@H]32)c1	none (no result: PvdQ acylase)
CC(=O)N(CCC1(c2ccc(C)cc2)CCOC(C(C)C)C1)Cc1ccco1 (stereo not given)	Ecoli rRNA inh -20.1 | AID977621 inactive
CCOC(=O)C1=C(C)N(C)C(=S)NC1c1ccccc1Cl (stereo not given)	none (no result: F508del corr, Ecoli rRNA inh, ERAP1 inh)
CCCC(=O)Nc1ccc2c(c1)C(=O)N(C)[C@H]1CC[C@@H](CC(=O)NC3CCCC3)O[C@H]1CO2	none (no result: PvdQ acylase)
C[C@H](CO)N1C[C@H](C)[C@@H](CN(C)Cc2ccncc2)Oc2ccc(NC(=O)C3CC3)cc2C1=O	none (no result: ERAP1 inh, ARNT TACC3 PPI, PvdQ acylase)
COc1cc(OC)cc(C(=O)Nc2ccc(S(=O)(=O)Nc3cnc4ccccc4n3)cc2)c1	Ecoli rRNA inh -44 (no result: ARNT TACC3 PPI, PvdQ acylase) | AID977621 inactive
CCC(C(=O)Nc1cccc(OC)c1)n1nc(C)c2c(C)n(-c3ccccc3)nc2c1=O (stereo not given)	none
CCOc1ccc2nc(SCC(=O)Nc3ccc4c(c3)OCCO4)[nH]c2c1	none (no result: F508del corr, Ecoli rRNA inh, ERAP1 inh)
COc1ccc(NC(=O)CN(c2ccccc2OC)S(=O)(=O)c2cccs2)cc1Cl	Ecoli rRNA inh -17 | AID977621 inactive
COc1ccc(NC(=O)N(C)C[C@@H]2OCCCC[C@@H](C)Oc3ccc(NC(=O)NC4CCCCC4)cc3C(=O)N([C@@H](C)CO)C[C@@H]2C)cc1	none (no result: PvdQ acylase)
Cc1noc(C)c1C(=O)N(C)C[C@H]1OCc2ccccc2-c2ccccc2C(=O)N([C@H](C)CO)C[C@@H]1C	none (no result: PvdQ acylase)
COc1ccc(CCNC(=O)c2ccc(-c3cccc([N+](=O)[O-])c3)o2)cc1OC	none
